Measured potencies and affinities stand elsewhere. Results filed as inconclusive are left out.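 How the source made its calls: active means fitted half-maximal concentration no higher than twice the top tested dose, in every repeat run; inconclusive means repeat runs disagree, poor fit, or flat partial inhibition; inactive means the rest.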
What follows are compounds tested against Endoplasmic reticulum aminopeptidase 1 (Homo sapiens) (UniProt Q9NZ08) (assay: inhibition of human ERAP1 enzyme activity – biochemical, cherry-pick, set 2, plate reader, dose response (AID 743314;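 further: 0% = neutral control wells and -100% = L-leucinethiol positive control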)). Settings: Recombinant ERAP1, Leu-AMC fluorescence, 60 min; series mostly up to 11 µM; activity change, negative = inhibition: at the top concentration.
Sequence of Endoplasmic reticulum aminopeptidase 1 (Homo sapiens) (Q9NZ08 whole entry, looked up): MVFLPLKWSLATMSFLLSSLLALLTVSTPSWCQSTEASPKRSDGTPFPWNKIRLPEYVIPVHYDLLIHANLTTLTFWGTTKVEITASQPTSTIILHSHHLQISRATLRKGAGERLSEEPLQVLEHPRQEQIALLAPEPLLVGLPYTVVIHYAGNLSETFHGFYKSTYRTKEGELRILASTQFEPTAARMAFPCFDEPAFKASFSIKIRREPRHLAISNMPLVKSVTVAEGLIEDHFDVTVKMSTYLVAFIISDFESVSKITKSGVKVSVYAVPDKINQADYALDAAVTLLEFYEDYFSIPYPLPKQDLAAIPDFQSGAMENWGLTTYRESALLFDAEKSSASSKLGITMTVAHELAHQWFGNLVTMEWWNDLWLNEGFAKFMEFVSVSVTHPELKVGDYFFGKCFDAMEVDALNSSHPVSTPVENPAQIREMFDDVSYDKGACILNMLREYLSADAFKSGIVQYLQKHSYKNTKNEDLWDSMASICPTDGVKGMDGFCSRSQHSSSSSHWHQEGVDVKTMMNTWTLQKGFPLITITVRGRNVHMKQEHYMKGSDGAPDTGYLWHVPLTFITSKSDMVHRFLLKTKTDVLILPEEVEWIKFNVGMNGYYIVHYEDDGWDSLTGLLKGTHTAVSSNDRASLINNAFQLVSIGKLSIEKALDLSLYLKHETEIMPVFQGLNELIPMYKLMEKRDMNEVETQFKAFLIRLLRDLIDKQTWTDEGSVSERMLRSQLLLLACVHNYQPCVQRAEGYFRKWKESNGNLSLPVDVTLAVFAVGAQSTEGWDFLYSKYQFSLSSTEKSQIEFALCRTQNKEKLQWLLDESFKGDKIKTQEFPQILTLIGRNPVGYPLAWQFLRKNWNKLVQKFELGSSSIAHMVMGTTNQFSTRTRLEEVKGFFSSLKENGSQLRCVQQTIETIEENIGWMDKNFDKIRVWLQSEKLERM

Activity change, negative = inhibition, inactive:
C[C@@H]1CCCCO[C@H](CN(C)Cc2ccc(C(=O)O)cc2)[C@H](C)CN([C@@H](C)CO)C(=O)c2cc(NC(=O)Nc3ccc(C(F)(F)F)cc3)ccc2O1 216% [at 5.6 µM], O=C(C[C@H]1CC[C@@H]2[C@H](COC[C@@H](O)CN2C(=O)Nc2cccc(Cl)c2)O1)N1CCCCC1 63.7%, Cc1noc(C)c1NC(=O)N(C)C[C@@H]1Oc2c(NC(=O)Nc3ccc(F)cc3)cccc2C(=O)N([C@@H](C)CO)C[C@H]1C 28.5%, CCOC(=O)c1nnn(CC(=O)Nc2ccccc2)c1C(=O)OCC -2.98%, COc1ccc(CN(C)C[C@H]2OCCCC[C@H](C)Oc3ccc(NC(=O)Nc4ccc(F)cc4)cc3C(=O)N([C@@H](C)CO)C[C@@H]2C)cc1 12.2%, CN(C)C(=O)c1cccc(-c2ccc3c(c2)[C@@H]2[C@@H](CCN2Cc2nccs2)[C@@H](CO)N3)c1 33.6%, COCCN(C(=O)COC(=O)CNC(=O)c1cccs1)c1c(N)n(Cc2ccccc2)c(=O)[nH]c1=O -3.47%, COCC(=O)N1CCC2(CC1)CN(Cc1ccccc1F)[C@H](CO)c1[nH]c3cc(OC)ccc3c12 21.8%, C[C@@H]1CN([C@@H](C)CO)C(=O)Cc2cc(NC(=O)Nc3cccc4ccccc34)ccc2O[C@H]1CN(C)Cc1ccc(C(=O)O)cc1 17.1%, C[C@H](NC(=O)C[C@H]1CC[C@H]2[C@@H](COC[C@H](O)CN2C(=O)Nc2ccccc2)O1)c1ccccc1 46.1%, CCC(=O)N1[C@@H](CO)[C@@H](c2ccccc2)C12CN(Cc1cccnc1)C2 43%
